# Data reported in PubChem BioAssay (NCI).
# This is part of a sample that, as a whole, favours compounds with a hit. Of some 83,000 tested, about 20% had one in any assay.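 Single-concentration screen, 48 h exposure, 96-well plates. Endpoint: percent growth. Below 10 = active.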 Values without a mark were called inactive. The source made the active and inactive calls.
# Assays:
# Experiment in all cases: NCI-60 one-dose screen, 48 h (100 = growth as untreated, 0 = no growth, -100 = all killed)
# Conditions in all cases: 10 µM unless noted
# [1] = test system: DU-145 prostate
# [2] = test system: MALME-3M melanoma
# [3] = test system: MDA-MB-231 breast
# [4] = test system: RXF 393 renal
# [5] = test system: SF-268 CNS
# [6] = test system: SF-295 CNS
# [7] = test system: SF-539 CNS
# [8] = test system: UACC-257 melanoma
# [9] = test system: HCT-15 colon
# [10] = test system: HT29 colon
# [11] = test system: SNB-75 CNS
# [12] = test system: SNB-19 CNS
# [13] = test system: U251 CNS
# [14] = test system: PC-3 prostate
# [15] = test system: SK-MEL-5 melanoma
# [16] = test system: UACC-62 melanoma
# [17] = test system: LOX IMVI melanoma
# [18] = test system: SK-MEL-28 melanoma
# [19] = test system: K-562 leukemia
# [20] = test system: M14 melanoma
SMILES,growth [1],growth [2],growth [3],growth [4],growth [5],growth [6],growth [7],growth [8],growth [9],growth [10],growth [11],growth [12],growth [13],growth [14],growth [15],growth [16],growth [17],growth [18],growth [19],growth [20] [%]
O=[N+]([O-])c1ccc2[nH]cc(-c3c4ccsc4cc4[nH]c5ccc([N+](=O)[O-])cc5c34)c2c1,-14.3% (active),30.1%,-5.82% (active),-42.2% (active),19.3%,-4.03% (active),-44.9% (active),41.8%,11.3%,-14.5% (active),-24.3% (active),13.4%,6.49% (active),9.2% (active),-7.86% (active),14.5%,0.522% (active),27.1%,–,–
CO/C(=C1/NC(=O)C(Cc2ccc(O)c(Br)c2)N(C)C(=O)C(C)NC(=O)CCC/C=C(\C)CCC(C)OC1=O)c1ccccc1 (stereo not drawn),-17.3% (active),–,-31.3% (active),-79.5% (active),-43.6% (active),-65.3% (active),-52.3% (active),-54% (active),3.37% (active),5.97% (active),-94.2% (active),-4.37% (active),-36.8% (active),-9.06% (active),-67.6% (active),9.3% (active),-34.2% (active),-25.8% (active),6.13% (active),–
CC(C)CCC[C@@H](C)[C@H]1CCC2C3=CCC4C(=O)C=CC(=O)C4C3CC[C@@]21C (stereo partly drawn),26.6%,–,28.6%,-66.6% (active),20.4%,-61.2% (active),-25.6% (active),-3.37% (active),3.29% (active),11.3%,7.34% (active),38.2%,11.5%,9.01% (active),-48.5% (active),28.7%,-43.4% (active),41.9%,9.94% (active),17.5
CCOC(=O)C1=C(C)NC(SCc2nnc(-c3ccc(Cl)cc3)o2)=NC1c1ccc(Cl)cc1Cl (stereo not drawn),73.1%,72.8%,41.7%,43.4%,73.8%,47.2%,86.4%,68.1%,55.3%,53.1%,84.1%,72.9%,65.3%,45.1%,80.3%,51.6%,58.3%,101%,–,65.2
CCCCN(CCCC)CCCn1c(=O)c2sc3ncccc3c2n2nnc(-c3ccccc3)c12,114%,–,93.8%,111%,112%,–,99.6%,104%,99.8%,74.4%,86.1%,101%,95.3%,91.3%,107%,90.8%,110%,98.4%,108%,107
Cc1c(C)c2c(c(C)c1NC(=O)/C=C\C(=O)O)CCC(C)(CCCC(C)CCCC(C)CCCC(C)C)O2 (stereo not drawn),80.2%,–,70.9%,-93% (active),53.9%,66.3%,8.15% (active),20.5%,2.82% (active),20.7%,33.2%,78.1%,60.2%,16.6%,-97.7% (active),22.8%,–,-10.6% (active),71.9%,20.7
O=[N+]([O-])c1ccc(-c2cc3c(Nc4ccc(Cl)c(C(F)(F)F)c4)ncnc3s2)cc1,23%,-22.8% (active),5.95% (active),5.99% (active),24.3%,-6.39% (active),14.9%,-18.6% (active),10.2%,3.89% (active),16.4%,12.1%,8.85% (active),11.5%,-42.5% (active),-1.39% (active),6.09% (active),20.1%,–,19.4
COc1ccc(-c2nnc(-c3ccc4c(c3)nc(-c3ccccc3)n4C3CCCCC3)o2)cc1,71.7%,69.4%,72.9%,97.3%,71.2%,53.2%,88.1%,67.4%,41.9%,34.9%,98.7%,86%,71.3%,18.5%,24.9%,43.7%,36.9%,88.5%,–,38.9
